Test [1] is described as follows: qHTS assay to identify small molecule antagonists of the androgen receptor (AR) signaling pathway - cell viability counter screen (AID 743033; further: nearly all actives have a fitted effect of over 45% in size).
The nature of test [2]: qHTS assay to identify small molecule antagonists of the androgen receptor (AR) signaling pathway using the MDA cell line - cell viability counter screen (AID 743041; further: nearly all actives have a fitted effect of over 45% in size). The gist of the method:
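Cells were plated at 3,000 per well and left 5 h. Compounds in DMSO were then pinned in, followed by R1881. After 16 h at 37C, CellTiter-Fluor fluorescence gave viability.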
(In qHTS, concentration-response curves come from the screen itself.)

The nature of test [3]: qHTS assay to identify small molecule antagonists of the thyroid receptor (TR) signaling pathway - cell viability counter screen (AID 743064). Further: nearly all actives have a fitted effect of over 50% in size. A digest of the protocol:
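GH3.TRE-Luc cells, 4 h pre-plating; cpd + T3 1 nM final; 37 °C 23.5 h; CellTiter-Fluor 30 min; fluorescence read.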

For test [4], the system named is thyroid hormone receptor (rat, GH3 cells). The test is described as follows: qHTS assay to identify small molecule agonists of the thyroid receptor (TR) signaling pathway (AID 743066; calls by dose curve).
For test [5], the target named is Estrogen receptor (Homo sapiens) (UniProt P03372). The test is described as follows: qHTS assay to identify small molecule antagonists of the estrogen receptor alpha (ER-alpha) signaling pathway (AID 743069; active means well fitted curve in the direction sought with a large enough effect in the signal ratio in the repeat runs, not every such curve was filed as active; the % refers to the signal ratio; further: potency means the concentration at half of the fitted maximal effect). The gist of the method:
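ER-alpha-UAS-bla GripTite HEK293 line; 2% charcoal-stripped FBS overnight; plated, 4 hr 37C/5% CO2; cpd in DMSO + 17beta-estradiol, 18 hr 37C; LiveBLAzer B/G FRET substrate 2 hr RT; fluorescence intensity.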

Test [6] in a line: qHTS assay to identify small molecule antagonists of the estrogen receptor alpha (ER-alpha) signaling pathway - cell viability counter screen (AID 743074; calls by dose curve;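 further: HEK293 cells carrying ER-alpha-UAS-bla reporter stimulated with 17beta-estradiol; nearly all actives have a fitted effect of over 45% in size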).
Test [7] deals with Estrogen receptor (Homo sapiens) (UniProt P03372). The test is described as follows: qHTS assay to identify small molecule agonists of the estrogen receptor alpha (ER-alpha) signaling pathway (AID 743075; calls by dose curve;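 further: HEK293 GripTite cells with ER-alpha and UAS-driven beta-lactamase reporter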).
For test [8] the target is unchanged. The test is described as follows: qHTS assay to identify small molecule agonists of the estrogen receptor alpha (ER-alpha) signaling pathway using the BG1 cell line (AID 743079). Further: nearly all actives have a fitted effect of over 20% in size.
A short description of test [9]: qHTS assay to identify small molecule antagonists of the estrogen receptor alpha (ER-alpha) signaling pathway using the BG1 cell line (AID 743080; calls by dose curve; further: series mostly up to about 70 µM; nearly all actives have a fitted effect of over 25% in size). The gist of the method:
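Antagonist mode: compounds in DMSO were pinned onto BG1-Luc-4E2 cells alongside 17beta-estradiol agonist, incubated 21.5 h, and ERE-driven luciferase measured with ONE-Glo. Cytotoxicity was multiplexed using CellTiter-Fluor fluorescence.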

Test [10] in a line: qHTS assay to identify small molecule antagonists of the estrogen receptor alpha (ER-alpha) signaling pathway using the BG1 cell line - cell viability counter screen (AID 743081).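 Further: compound given together with 17beta-estradiol as the ER stimulus; series mostly up to about 70 µM; nearly all actives have a fitted effect of over 45% in size.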
In another test the target is Aromatase (Homo sapiens) (UniProt P11511). The test is described as follows: qHTS assay to identify aromatase inhibitors (AID 743083). Further: series mostly up to about 70 µM; nearly all actives have a fitted effect of over 55% in size.
Test [11] in a line: qHTS assay for identifying genotoxic compounds that show differential cytotoxicity against isogenic chicken DT40 cell lines with known DNA damage response pathways - wild type cell line (AID 743012). Further: nearly all actives have a fitted effect of over 60% in size. The gist of the method: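 Wild type DT40, 300 cells/well, ~0.5 h settle at 37 C/5% CO2; compounds in DMSO added by pintool; 40 h at 37 C/5% CO2; CellTiter-Glo, 30 min RT; luminescence.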

Test [12] can be described thus: qHTS assay for identifying genotoxic compounds that show differential cytotoxicity against isogenic chicken DT40 cell lines with known DNA damage response pathways - Rad54/Ku70 mutant cell line (AID 743015). Further: nearly all actives have a fitted effect of over 60% in size.
The target of test [13] is Androgen receptor (Homo sapiens) (UniProt P10275). The test is described as follows: qHTS assay to identify small molecule agonists of the androgen receptor (AR) signaling pathway (AID 743036; active means well fitted activation curve with a large enough effect in the signal ratio in the repeat runs, with a control signal flat, not every such curve was filed as active; the % refers to the signal ratio). The gist of the method: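 AR-bla HEK293 cells, 2,000/well; 4 h preincubation 37C/5% CO2; compound (DMSO) 16 h at 37C; LiveBLAzer B/G FRET substrate 2 h RT; fluorescence intensity read-out.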

The target is the same in test [14]. The test is described as follows: qHTS assay to identify small molecule agonists of the androgen receptor (AR) signaling pathway using the MDA cell line (AID 743040; further: nearly all actives have a fitted effect of over 20% in size). A digest of the protocol:
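Cells plated, 5 h at 37C/0% CO2; compound or DMSO pinned; 16 h at 37C; ONE-Glo added; luminescence measured after 30 min at room temperature. Reporter line: MDA-kb2 with MMTV-luciferase responsive to AR and GR.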

For test [15] the target is unchanged. The test is described as follows: qHTS assay to identify small molecule antagonists of the androgen receptor (AR) signaling pathway using the MDA cell line (AID 743042; further: nearly all actives have a fitted effect of over 55% in size). A digest of the protocol:
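Antagonist mode: compounds plus R1881 agonist added to MDA-kb2 AR-luc cells, incubated 16 h at 37C. Luciferase reporter luminescence quantified, with multiplexed CellTiter-Fluor readout for cell viability.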

The nature of test [16]: qHTS assay to identify small molecule antagonists of the thyroid receptor (TR) signaling pathway (AID 743065). Further: series mostly up to about 70 µM; nearly all actives have a fitted effect of over 55% in size. A digest of the protocol: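 Antagonism measured as loss of luciferase signal in GH3 cells stably carrying a TRE-luciferase reporter, co-treated with compound and T3 (1 nM final) for 23.5 h at 37 C. Viability was read in the same well by CellTiter-Fluor.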
Test [17] in a line: qHTS assay for identifying genotoxic compounds that show differential cytotoxicity against isogenic chicken DT40 cell lines with known DNA damage response pathways - Rev3 mutant cell line (AID 743014). Further: nearly all actives have a fitted effect of over 55% in size.

Inconclusive results are not listed. The source made the active and inactive calls. Unless noted, the call rests on the fitted dose curve; in most records, active means well fitted curve in the direction sought with a large enough effect in the repeat runs; inconclusive means weak or mixed curves; inactive means no such curve, though single readings can be large; an effect the other way counts as inactive or inconclusive.

Chain of Androgen receptor (Homo sapiens) (P10275 whole entry, looked up): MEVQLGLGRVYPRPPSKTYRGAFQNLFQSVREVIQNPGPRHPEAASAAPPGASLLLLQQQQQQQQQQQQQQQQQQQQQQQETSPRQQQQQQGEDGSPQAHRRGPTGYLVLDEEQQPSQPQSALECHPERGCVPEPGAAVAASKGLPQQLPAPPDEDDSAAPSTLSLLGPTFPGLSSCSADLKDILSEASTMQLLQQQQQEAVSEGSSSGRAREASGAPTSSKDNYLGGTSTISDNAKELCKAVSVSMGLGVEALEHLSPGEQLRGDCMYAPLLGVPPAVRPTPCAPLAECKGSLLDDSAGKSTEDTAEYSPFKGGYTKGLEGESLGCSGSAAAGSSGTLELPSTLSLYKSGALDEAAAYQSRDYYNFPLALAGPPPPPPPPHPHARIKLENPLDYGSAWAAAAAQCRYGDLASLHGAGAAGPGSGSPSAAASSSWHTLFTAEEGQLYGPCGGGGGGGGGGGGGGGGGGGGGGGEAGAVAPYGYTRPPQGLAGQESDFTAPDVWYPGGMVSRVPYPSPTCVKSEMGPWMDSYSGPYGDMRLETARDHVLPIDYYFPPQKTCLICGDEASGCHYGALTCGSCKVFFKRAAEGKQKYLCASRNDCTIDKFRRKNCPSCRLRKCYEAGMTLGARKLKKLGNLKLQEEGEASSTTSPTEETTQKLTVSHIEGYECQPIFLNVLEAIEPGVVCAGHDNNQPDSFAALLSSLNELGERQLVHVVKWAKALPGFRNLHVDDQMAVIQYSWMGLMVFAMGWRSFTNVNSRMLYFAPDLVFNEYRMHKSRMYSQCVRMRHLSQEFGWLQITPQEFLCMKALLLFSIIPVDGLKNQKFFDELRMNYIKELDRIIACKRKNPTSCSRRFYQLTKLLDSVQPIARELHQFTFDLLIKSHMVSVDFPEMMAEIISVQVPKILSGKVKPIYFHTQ
Chain of Estrogen receptor (Homo sapiens) (P03372 whole entry, looked up): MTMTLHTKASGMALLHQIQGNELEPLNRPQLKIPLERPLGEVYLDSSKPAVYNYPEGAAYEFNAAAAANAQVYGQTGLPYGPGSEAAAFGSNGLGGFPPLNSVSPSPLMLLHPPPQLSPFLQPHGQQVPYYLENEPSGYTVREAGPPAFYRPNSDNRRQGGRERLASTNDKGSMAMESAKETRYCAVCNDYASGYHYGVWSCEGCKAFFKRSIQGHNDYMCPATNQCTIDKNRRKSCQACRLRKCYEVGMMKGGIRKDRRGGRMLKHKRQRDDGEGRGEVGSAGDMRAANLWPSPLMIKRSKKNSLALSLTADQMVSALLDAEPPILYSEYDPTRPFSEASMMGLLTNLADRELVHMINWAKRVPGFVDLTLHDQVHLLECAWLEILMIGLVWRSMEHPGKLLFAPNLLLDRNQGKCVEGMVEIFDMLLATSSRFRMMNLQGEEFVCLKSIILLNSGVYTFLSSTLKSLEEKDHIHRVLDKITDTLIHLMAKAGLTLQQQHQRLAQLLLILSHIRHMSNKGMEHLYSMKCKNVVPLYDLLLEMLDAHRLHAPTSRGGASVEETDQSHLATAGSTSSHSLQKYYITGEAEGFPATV
Chain of Aromatase (Homo sapiens) (P11511 whole entry, looked up): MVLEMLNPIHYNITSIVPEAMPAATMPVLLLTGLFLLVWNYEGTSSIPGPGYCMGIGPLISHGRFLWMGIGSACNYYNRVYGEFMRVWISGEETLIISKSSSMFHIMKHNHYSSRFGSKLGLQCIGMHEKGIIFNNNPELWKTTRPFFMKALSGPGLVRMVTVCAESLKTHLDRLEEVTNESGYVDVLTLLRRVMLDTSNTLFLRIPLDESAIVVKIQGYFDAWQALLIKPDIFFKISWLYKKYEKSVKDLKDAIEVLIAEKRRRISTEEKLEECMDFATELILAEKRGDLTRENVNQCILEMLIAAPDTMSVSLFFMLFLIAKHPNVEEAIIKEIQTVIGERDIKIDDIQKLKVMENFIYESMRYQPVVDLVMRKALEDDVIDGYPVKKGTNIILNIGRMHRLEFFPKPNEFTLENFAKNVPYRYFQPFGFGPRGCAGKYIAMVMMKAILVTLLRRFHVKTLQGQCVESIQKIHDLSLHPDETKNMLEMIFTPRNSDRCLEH

Consider `NC(=O)C1(N2CCCCC2)CCN(CCCC(=O)c2ccc(F)cc2)CC1`, for which the call (in [1]; in test [2]; in test [9]; in [10]; with Aromatase (Homo sapiens)) was inactive. Also, the Potency entry in test [3], in test [4], in test [5], in test [6], in test [7] and in test [8] was “inactive” in each case.
In the case of `COc1cc([N+](=O)[O-])ccc1N`, the Potency result in [11], in test [12], in test [4], in [6], in [7] and in test [8] was “inactive” in each case. In addition, the outcome (in [1]; in test [13]; in test [14]; in [15]; in test [9]; with Aromatase (Homo sapiens)) was inactive. The Potency in [5] is 6.92 µM [inhibitor] (active).
On to `CC(C)COC(=O)CCCCC(=O)OCC(C)C`, for which the Potency result in [11], in [12], in [16], in test [4] and in test [6] was “inactive” throughout. The call (in [1]; in test [2]; in [10]; in the test with Aromatase (Homo sapiens)) was inactive.
As for `CO/N=C(/C(=O)N[C@@H]1C(=O)N2C(C(=O)O)=C(Cn3nnc(C)n3)CS[C@H]12)c1csc(N)n1`, the Potency result in test [17], in test [12], in test [3], in test [16] and in test [4] was “inactive” in each case. Further, the result in test [1], in test [2] and in test [10] was inactive.
Turning to `CCCCCCCCC(=O)OCC`, the Potency entry in [11], in test [17], in [12], in [4], in test [5] and in test [6] was “inactive” each time. Also, the Potency result in test [7] and in test [8] was “inactive” each time. Further, the call (in test [9]; in [10]; in the test with Aromatase (Homo sapiens)) was inactive.
With `CCCO`, the Potency result in test [17], in test [12], in test [3], in [16], in test [4] and in test [5] was “inactive” each time. The Potency result in [6], in test [7] and in test [8] was “inactive” each time. Also, the call (in test [1]; in test [2]; in test [9]; in test [10]; in the test with Aromatase (Homo sapiens)) was inactive.
For the compound `NS(=O)(=O)c1cc2c(cc1Cl)NC(C(Cl)Cl)NS2(=O)=O` (stereo not drawn), the Potency result in [11], in [12], in test [3], in [16], in [4] and in test [6] was “inactive” throughout. For the same compound, the call (in [2]; in test [10]; in the test with Aromatase (Homo sapiens)) was inactive.
Consider `CC(=O)OCC(=O)[C@@]1(O)[C@H](OC(C)=O)C[C@H]2[C@@H]3CCC4=CC(=O)C=C[C@]4(C)[C@@]3(F)[C@@H](O)C[C@@]21C`, for which the call (in test [2]; in test [10]; with Aromatase (Homo sapiens)) was inactive. Also, the Potency result in [4], in [6] and in test [7] was “inactive” each time.
In the case of `F[Si-2](F)(F)(F)(F)F`, the Potency result in [17], in test [12], in test [3], in [16], in test [4] and in [5] was “inactive” each time. Besides, the Potency entry in test [6], in [7] and in test [8] was “inactive” in each case. In addition, the compound was classed as inactive (in test [1]; in [2]; in test [9]; in [10]; in the test with Aromatase (Homo sapiens)).
Turning to `Cc1cccc(Nc2ccncc2S(=O)(=O)NC(=O)NC(C)C)c1`, the Potency entry in [11], in test [12], in test [3], in [4], in test [5] and in [6] was “inactive” each time. In addition, the Potency entry in test [7] and in test [8] was “inactive” each time. Moreover, the compound was classed as inactive (in [2]; in test [9]; in test [10]; with Aromatase (Homo sapiens)).
With `C[C@H]1O[C@H](O[C@H]2[C@H](O)[C@@H](O)[C@@H](O[C@H]3[C@H](O)[C@@H](O)[C@H](O)O[C@@H]3CO)O[C@@H]2CO)[C@H](O)[C@@H](O)[C@@H]1N[C@H]1C=C(CO)[C@@H](O)[C@H](O)[C@H]1O`, the Potency result in test [11], in test [17], in [12], in test [16], in [4] and in test [6] was “inactive” throughout. Also, the outcome (in test [1]; in test [2]; in test [10]; with Aromatase (Homo sapiens)) was inactive.
For the compound `C1CCN2C[C@@H]3C[C@@H](CN4CCCC[C@@H]34)[C@H]2C1`, the Potency entry in test [12], in test [3], in test [16], in [4] and in test [6] was “inactive” in each case. Besides, the result (in test [1]; in test [2]; with Aromatase (Homo sapiens)) was inactive.
For the compound `CC(C)SCc1ccco1`, the Potency entry in test [12], in [16], in test [4], in test [5], in test [6] and in test [7] was “inactive” in each case. Further, the Potency entry in test [8] was “inactive”. Further, the compound was classed as inactive (in test [1]; in test [2]; in [9]; in [10]; with Aromatase (Homo sapiens)).
For `CCC(C)(CCC(C)C)C(=O)[O-].CCC(C)(CCC(C)C)C(=O)[O-].[Zn+2]` (stereo not drawn), the Potency entry in test [12], in test [3], in [16], in [4] and in [6] was “inactive” in each case. The compound was called inactive in test [1], in test [2] and in [10].
Turning to `COc1ccc(NS(=O)(=O)c2ccc(N)cc2)nn1`, the Potency result in test [12], in test [3], in test [16], in test [4], in test [5] and in test [6] was “inactive” throughout. Further, the Potency entry in test [7] and in test [8] was “inactive” in each case. Besides, the compound was classed as inactive (in test [1]; in test [2]; in test [9]; in test [10]; in the test with Aromatase (Homo sapiens)).

The record behind these values is PubChem BioAssay (Tox21).
